Some test systems named below: DU-145 prostate; K-562 leukemia; MDA-MB-231 breast; RXF 393 renal; SF-268 CNS; SF-539 CNS; UACC-257 melanoma; M14 melanoma; SF-295 CNS; MALME-3M melanoma.
Assay in all cases: NCI-60 one-dose screen, 48 h (100 = growth as untreated, 0 = no growth, -100 = all killed)
Common to all, as to details: 10 µM

About 83,000 compounds went through this panel and 20% of them were active in at least one assay; those are over-represented in the sample as a whole.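 How to read the values: 0–100, growth inhibition (40 = 60% inhibited); 0, no net growth; -100 to 0, cell death (-40 = 40% of starting cells died; -100 = all dead).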 A number with no mark means an inactive call. Active and inactive are the calls of the source. Rule for the calls: active = growth percent below 10; inactive = the rest.

This is an account of results in PubChem BioAssay (NCI).

For `Cc1ccc(NC(=O)N2CCCCC2)cc1[N+](=O)[O-]`, the growth in the assay with DU-145 prostate is 108%; in the assay with K-562 leukemia it was 106%; in the assay with MDA-MB-231 breast it was 95.5%; in the assay with RXF 393 renal it was 106%; in the assay on SF-268 CNS it was 81.1%; in the assay with SF-539 CNS it was 92.6%. Also, the growth with UACC-257 melanoma was -0.113% (active); in the assay with M14 melanoma, 90.8%.

On to `O[C@@H]1CO[C@H]2[C@@H]1OC[C@@H]2O`, for which the growth with DU-145 prostate is 108%; in the assay with K-562 leukemia it was 124%; in the assay on MDA-MB-231 breast it was 92.5%; with RXF 393 renal, 125%; with SF-268 CNS it was 108%; with SF-539 CNS it was 106%. Also, the growth with UACC-257 melanoma is 103%.

As for `CC(C)(C)c1nn(-c2ccccc2)c2c1CC1(CN2Cc2ccc(Cl)cc2)C(=O)c2ccccc2C1=O`, the growth is 95.8% in the assay with DU-145 prostate; 81.3% with K-562 leukemia; 83.2% with MDA-MB-231 breast; 95.3% with RXF 393 renal; 89% with SF-268 CNS; 76.1% in the assay on UACC-257 melanoma. Besides, in the assay with M14 melanoma, the growth is 87.1%.

Regarding `OCCn1cccn1`, the growth is 104% in the assay with DU-145 prostate; 101% in the assay on K-562 leukemia; 103% in the assay on MDA-MB-231 breast; 93.8% in the assay with RXF 393 renal; 100% in the assay on SF-268 CNS; 108% in the assay with SF-295 CNS. The growth in the assay with SF-539 CNS is 98.3%; with UACC-257 melanoma, 136%; with M14 melanoma, 112%.

Consider `Clc1ccc(Cc2ccncc2)cc1`, for which the growth was 114% in the assay with DU-145 prostate; 111% in the assay on K-562 leukemia; 99.5% in the assay with MDA-MB-231 breast; 110% in the assay on RXF 393 renal; 96.2% with SF-268 CNS; 112% in the assay on SF-295 CNS. The values for the growth in the assay with UACC-257 melanoma and with M14 melanoma were 104% and 109%, respectively.

As for `O=C(c1ccccc1)N(C(=O)c1ccccc1)N1CCCC1`, the growth in the assay with DU-145 prostate was 113%; in the assay on K-562 leukemia, 101%; with MDA-MB-231 breast, 117%; in the assay with RXF 393 renal it was 110%; with SF-268 CNS, 98.7%; in the assay on SF-295 CNS, 104%. Moreover, the growth in the assay on SF-539 CNS is 99.9%; in the assay on M14 melanoma, 102%.

Regarding `COc1ccc(/C=c2\sc3n(c2=O)C(c2cc(OC)c(OC)c(OC)c2)C=C(c2ccc(OC)c(OC)c2)N=3)cc1OC` (stereo unspecified), the growth with DU-145 prostate is 112%; in the assay with K-562 leukemia, 89.9%; in the assay on MDA-MB-231 breast, 85.5%; in the assay with RXF 393 renal, 105%; in the assay with SF-268 CNS, 91.1%; with SF-295 CNS it was 115%. The growth in the assay with UACC-257 melanoma was 88.9%; with M14 melanoma, 100%.

Consider `Cc1ccc(C(SCC(N)C(=O)O)(c2ccc(C)cc2)c2ccc(C)cc2)cc1` (stereo unspecified), for which the growth in the assay on DU-145 prostate is -39% (active); with K-562 leukemia it was 0.419% (active); in the assay with MDA-MB-231 breast, 1.37% (active); in the assay with SF-268 CNS, 17.6%; in the assay with SF-295 CNS, -13.8% (active); in the assay with SF-539 CNS, -29.7% (active). Besides, the figures for the growth in the assay with UACC-257 melanoma and with M14 melanoma were -18.5% (active) and -74.5% (active), respectively.

Turning to `CCN(CC)CCCC(C)N=C(C1=C(C(=NC(C)CCCN(CC)CC)c2cccc(OC)c2)C(=O)NC1=O)c1cccc(OC)c1` (stereo unspecified), the growth in the assay with DU-145 prostate is -5.08% (active); with K-562 leukemia, -44.2% (active); in the assay on RXF 393 renal, -64.8% (active); in the assay on SF-268 CNS, -29.5% (active); in the assay with SF-295 CNS, -53.5% (active); in the assay with SF-539 CNS it was -85.3% (active). Further, the results for the growth in the assay with UACC-257 melanoma and with M14 melanoma were -95.2% (active) and -77.5% (active), respectively.

As for `COc1ccc(CCN2CCC(Nc3nc4ccccc4n3Cc3ccc(F)cc3)CC2)cc1`, the growth in the assay with DU-145 prostate is 46.4%; in the assay with MALME-3M melanoma, -79.5% (active); with MDA-MB-231 breast it was -31.5% (active); with RXF 393 renal, -67.8% (active); in the assay on SF-268 CNS it was 27.7%; in the assay on SF-295 CNS, -85.7% (active). The growth is -81% (active) in the assay with SF-539 CNS, -81.7% (active) in the assay on UACC-257 melanoma and -99.4% (active) with M14 melanoma.

As to `COc1ccccc1N1CCCSC1=Nc1ccccc1`, the growth in the assay with DU-145 prostate was 99.7%; with K-562 leukemia it was 78.4%; in the assay with MDA-MB-231 breast, 101%; in the assay with SF-268 CNS, 99%; with SF-295 CNS it was 80.2%; in the assay on SF-539 CNS, 98.9%. Besides, the values for the growth in the assay on UACC-257 melanoma and in the assay with M14 melanoma were 43.7% and 63.3%, respectively.

On to `C[N+]1(CCCCC[N+]2(C)CCCC2)CCCC1`, for which the growth in the assay on DU-145 prostate is 93.2%; with MALME-3M melanoma, 90%; in the assay on MDA-MB-231 breast it was 89.5%; with RXF 393 renal, 122%; with SF-268 CNS, 97.1%; in the assay on SF-295 CNS, 123%. Also, the growth in the assay on SF-539 CNS was 93.7%; in the assay with UACC-257 melanoma it was 102%; with M14 melanoma, 98.5%.

As to `C[C@@H](O)[C@H]1C(=O)N2C(C(=O)O)=C(SCCN=CN)C[C@H]12`, the growth in the assay with DU-145 prostate is -7.37% (active); in the assay with MALME-3M melanoma, -60.1% (active); in the assay on MDA-MB-231 breast, 9.83% (active); in the assay on RXF 393 renal, 1.5% (active); in the assay with SF-268 CNS it was -4.56% (active); in the assay on SF-295 CNS, -5.26% (active). Further, the growth in the assay with SF-539 CNS is 3.65% (active); in the assay on UACC-257 melanoma, -31% (active); in the assay on M14 melanoma it was -44.7% (active).

Regarding `COc1cc2c(cc1OC)C(C(CCCCCC(CCC(C)C)C1NCCc3cc(OC)c(OC)cc31)CCC(C)C)NCC2` (stereo unspecified), the growth in the assay on DU-145 prostate was -100% (active); in the assay on K-562 leukemia it was 13.6%; with MDA-MB-231 breast it was -81.9% (active); in the assay on SF-268 CNS, -95.7% (active); in the assay on SF-295 CNS, -77.5% (active); in the assay on SF-539 CNS, -97.4% (active). In addition, the growth was -92.5% (active) in the assay on UACC-257 melanoma and -93.6% (active) with M14 melanoma.

For `CCC1NC(=O)c2cc(S(N)(=O)=O)c(Cl)cc2N1` (stereo unspecified), the growth was 124% with DU-145 prostate; 118% in the assay with MALME-3M melanoma; 109% in the assay on MDA-MB-231 breast; 115% in the assay with RXF 393 renal; 115% in the assay on SF-268 CNS; 93% in the assay with SF-295 CNS. Also, the growth in the assay with SF-539 CNS is 115%; in the assay on UACC-257 melanoma, 104%; with M14 melanoma, 110%.

In the case of `C[C@]12CCC3c4ccc(O)cc4C[C@@H](CCCCCCCCCS(=O)CCCC(F)(F)C(F)(F)F)C3C1CC[C@@H]2O` (stereo partly specified), the growth is 103% in the assay on DU-145 prostate; 103% in the assay with MALME-3M melanoma; 79.5% with MDA-MB-231 breast; 87.5% with RXF 393 renal; 97.1% with SF-268 CNS; 42.8% in the assay with SF-295 CNS. Besides, the growth in the assay on SF-539 CNS is 86.4%; with UACC-257 melanoma it was 91.5%; with M14 melanoma, 100%.

With `COc1ccc2nc3cc(Cl)ccc3c(Nc3cc(CN4CCCC4)c(O)c(CN4CCCC4)c3)c2n1`, the growth was 18.2% in the assay on DU-145 prostate; -73.6% (active) in the assay with MALME-3M melanoma; -21.6% (active) in the assay on MDA-MB-231 breast; -68.9% (active) in the assay on RXF 393 renal; -25.1% (active) in the assay on SF-268 CNS; -26.8% (active) in the assay with SF-295 CNS. Also, the growth was -21.6% (active) with SF-539 CNS, -87.3% (active) with UACC-257 melanoma and -82.5% (active) in the assay on M14 melanoma.
